# Columns and labels:
# U-2932 [1] = test: growth inhibition by drug alone (1 - RLU/untreated control) (fraction); higher = stronger inhibition; settings: 177Lu-lilotomab satetraxetan 0 ug/ml
# How it was run: (§1)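 A radiolabelled anti-CD37 antibody conjugate (~600 MBq/mg) was applied for 18 h at 0.5 µg/ml to RIVA and 1 µg/ml to U-2932 cells, with untreated cells run alongside. All cells were washed and seeded at 3,000 cells/well onto library-printed plates at 10/100 nM (RIVA) or 10/1,000 nM (U-2932). Growth inhibition was based on RealTime-Glo luminescence compared with untreated no-drug wells. Daily reads began on day 3 after 1 h at 37°C, with each value being 1 − RLU/mean of the 48 such wells on that plate.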
# U-2932 [2] = test: growth inhibition by drug plus 177Lu-lilotomab satetraxetan (1 - RLU/untreated control) (fraction); higher = stronger inhibition; settings: 177Lu-lilotomab satetraxetan 1 ug/ml
# How it was run: as §1
# RIVA [3] = test: as above; settings: 177Lu-lilotomab satetraxetan 0.5 ug/ml
# How it was run: as §1
# RIVA [4] = test: growth inhibition by drug alone (1 - RLU/untreated control) (fraction); higher = stronger inhibition; settings: 177Lu-lilotomab satetraxetan 0 ug/ml
# How it was run: as §1
Compound,"growth inhibition by drug alone (U-2932 [1]; 10 nM, time (day): 3)","growth inhibition by drug alone (U-2932 [1]; 10 nM, time (day): 4)","growth inhibition by drug alone (U-2932 [1]; 10 nM, time (day): 5)","growth inhibition by drug alone (U-2932 [1]; 10 nM, time (day): 6)","growth inhibition by drug alone (U-2932 [1]; 1000 nM, time (day): 3)","growth inhibition by drug alone (U-2932 [1]; 1000 nM, time (day): 4)","growth inhibition by drug alone (U-2932 [1]; 1000 nM, time (day): 5)","growth inhibition by drug alone (U-2932 [1]; 1000 nM, time (day): 6)","growth inhibition by drug plus 177Lu-lilotomab satetraxetan (U-2932 [2]; 10 nM, time (day): 3)","growth inhibition by drug plus 177Lu-lilotomab satetraxetan (U-2932 [2]; 10 nM, time (day): 4)","growth inhibition by drug plus 177Lu-lilotomab satetraxetan (U-2932 [2]; 10 nM, time (day): 5)","growth inhibition by drug plus 177Lu-lilotomab satetraxetan (U-2932 [2]; 10 nM, time (day): 6)","growth inhibition by drug plus 177Lu-lilotomab satetraxetan (U-2932 [2]; 1000 nM, time (day): 3)","growth inhibition by drug plus 177Lu-lilotomab satetraxetan (U-2932 [2]; 1000 nM, time (day): 4)","growth inhibition by drug plus 177Lu-lilotomab satetraxetan (U-2932 [2]; 1000 nM, time (day): 5)","growth inhibition by drug plus 177Lu-lilotomab satetraxetan (U-2932 [2]; 1000 nM, time (day): 6)","growth inhibition by drug plus 177Lu-lilotomab satetraxetan (RIVA [3]; 10 nM, time (day): 3)","growth inhibition by drug plus 177Lu-lilotomab satetraxetan (RIVA [3]; 10 nM, time (day): 4)","growth inhibition by drug plus 177Lu-lilotomab satetraxetan (RIVA [3]; 10 nM, time (day): 5)","growth inhibition by drug plus 177Lu-lilotomab satetraxetan (RIVA [3]; 10 nM, time (day): 6)","growth inhibition by drug plus 177Lu-lilotomab satetraxetan (RIVA [3]; 100 nM, time (day): 3)","growth inhibition by drug plus 177Lu-lilotomab satetraxetan (RIVA [3]; 100 nM, time (day): 4)","growth inhibition by drug plus 177Lu-lilotomab satetraxetan (RIVA [3]; 100 nM, time (day): 5)","growth inhibition by drug plus 177Lu-lilotomab satetraxetan (RIVA [3]; 100 nM, time (day): 6)","growth inhibition by drug alone (RIVA [4]; 10 nM, time (day): 3)","growth inhibition by drug alone (RIVA [4]; 10 nM, time (day): 4)","growth inhibition by drug alone (RIVA [4]; 10 nM, time (day): 5)","growth inhibition by drug alone (RIVA [4]; 10 nM, time (day): 6)","growth inhibition by drug alone (RIVA [4]; 100 nM, time (day): 3)","growth inhibition by drug alone (RIVA [4]; 100 nM, time (day): 4)","growth inhibition by drug alone (RIVA [4]; 100 nM, time (day): 5)","growth inhibition by drug alone (RIVA [4]; 100 nM, time (day): 6)"
Nc1nccc(Oc2ccc(NC(=O)c3c[nH]cc(-c4ccc(F)cc4)c3=O)cc2F)c1Cl,-0.0716,-0.0777,-0.0731,-0.06,-0.103,-0.0916,-0.0987,-0.109,-0.0906,-0.0231,0.0271,0.0973,-0.0589,0.0171,0.0665,0.209,0.468,0.516,0.536,0.547,0.364,0.43,0.425,0.43,,,,,,,,
Nc1nc(Nc2ccc(S(N)(=O)=O)cc2)nn1C(=O)c1c(F)cccc1F,0.0686,0.0712,0.0243,-0.028,0.297,0.39,0.398,0.477,0.0456,0.07,0.0808,0.137,0.452,0.614,0.661,0.719,0.373,0.516,0.536,0.556,0.486,0.6,0.611,0.599,0.09,-0.0123,-0.071,-0.232,-0.0601,-0.0559,-0.0832,-0.218
COc1ccc(COc2cc3oc(=O)c4cc(C(C)O)ccc4c3cc2OC)cc1 (configuration not stated) [Palomid 529],0.0334,0.0194,-0.0368,-0.114,-0.0247,0.00321,-0.0394,-0.242,-0.0294,0.00126,0.0363,0.0704,-0.0939,0.0227,0.013,0.0753,0.337,0.478,0.494,0.503,0.321,0.445,0.454,0.453,,,,,,,,
CC#C[C@]1(O)CC[C@H]2[C@@H]3CCC4=CC(=O)CCC4=C3[C@@H](c3ccc(N(C)C)cc3)C[C@@]21C [Mifepristone (Mifeprex)],-0.0691,-0.0767,-0.047,0.0535,-0.0327,-0.0148,-0.0455,0.0917,-0.019,0.0308,0.0649,0.159,-0.0642,-0.00915,0.0416,0.233,0.413,0.477,0.486,0.497,0.391,0.438,0.445,0.436,,,,,,,,
N#CC(c1ccnc(NCCc2cccnc2)n1)c1nc2ccccc2s1 (configuration not stated) [JNK Inhibitor V],-0.0956,-0.056,-0.0395,0.0624,-0.154,-0.122,-0.116,-0.143,-0.113,-0.0825,-0.0367,0.103,-0.0869,-0.00408,0.0113,0.0923,0.255,0.419,0.467,0.481,0.265,0.376,0.381,0.353,-0.285,-0.269,-0.297,-0.462,-0.33,-0.412,-0.338,-0.441
Nc1nccc(-c2ccc3noc(-c4ccc(Cl)cc4)c3c2)n1 [PIM-1 Inhibitor 2],0.154,0.0795,7.17e-05,-0.0865,0.121,0.133,0.0739,0.0111,0.0725,0.102,0.129,0.208,0.106,0.208,0.188,0.253,0.465,0.59,0.607,0.604,0.451,0.536,0.524,0.507,0.115,0.126,0.0578,-0.0926,0.116,0.161,0.123,0.0468
CC(C)(C)c1[nH]cnc1/C=c1\[nH]c(=O)/c(=C/c2ccccc2)[nH]c1=O [NPI-2358 (Plinabulin)],0.142,0.0848,0.0507,-0.0221,0.964,0.971,0.974,0.98,0.0693,0.123,0.165,0.213,0.968,0.975,0.98,0.984,0.505,0.546,0.548,0.574,0.955,0.967,0.972,0.976,0.00478,-0.0503,-0.112,-0.272,0.941,0.953,0.959,0.963
CC1=C(/C=C/C(C)=C/C=C/C(C)=C/C(=O)Nc2ccc(O)cc2)C(C)(C)CCC1 [Fenretinide],0.0635,0.0202,-0.0163,-0.136,0.757,0.403,0.216,0.00716,0.0221,0.0894,0.138,0.148,0.704,0.374,0.313,0.295,0.515,0.573,0.583,0.583,0.435,0.504,0.521,0.541,-0.0432,-0.0451,-0.13,-0.456,-0.388,-0.302,-0.337,-0.461
Cc1ccnc(NS(=O)(=O)c2ccc(NC(=O)Nc3ccc(S(=O)(=O)Nc4nccc(C)n4)cc3)cc2)n1,0.175,0.112,-0.00245,-0.0763,0.114,0.089,-0.0667,-0.0262,0.0395,0.0885,0.162,0.182,0.099,0.13,0.195,0.303,0.581,0.617,0.633,0.636,0.492,0.533,,,0.0129,0.0204,-0.0366,-0.304,-0.284,-0.137,-0.166,-0.281

# From the supplement of paper PMC6897291
